“And” between values parts separate entries of the source, which are not always exact repeats. Equal values may be shown once. In all, about 5,500 compounds went through this assay and about 2,000 (36%) were called active. Another 18% or so got no clear call; they are omitted. No stated cut-off is given here; in the data, active means normalized growth mostly below about 0.91 (no sharp cut-off); inconclusive means no clear call, values can overlap the other calls; inactive means mostly above about 0.92. The list shows a part of the results.
Experiment: chemical genetic growth profiling, strain panel (AID 1159580);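 further: tested at 20 µM; growth read once vehicle control cultures reached saturation at 30 °C; 1 = growth at the plate median or of vehicle wells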
Conditions: S. cerevisiae deletion strains, growth OD

Measured: normalized growth

Nc1ncnc2c1ncn2C1C[C@H](O)[C@@H](CO)O1 (some centres not stated)
active: locus YLR113W, strain HOG1, stronger effect = lower value 0.845
0.995 (inactive) and 0.849 (active): locus YHR030C, strain SLT2, stronger effect = lower value
inactive: locus YAL013W, strain DEP1, stronger effect = lower value 0.998 | locus YAL021C, strain ccr4, stronger effect = lower value 1.03 | locus YAL026C, strain drs2, stronger effect = lower value 1.02 | locus YAL030W, strain snc1, stronger effect = lower value 1.01 | locus YBL061C, strain skt5, stronger effect = lower value 1.01 | locus YBR009C, strain hhf1, stronger effect = lower value 1.02 | locus YBR021W, strain FUR4, stronger effect = lower value 1.02 | locus YBR023C, strain chs3, stronger effect = lower value 1 | locus YBR171W, strain sec66, stronger effect = lower value 1.03 | locus YBR229C, strain ROT2, stronger effect = lower value 0.962 | locus YBR231C, strain swc5, stronger effect = lower value 1.01 | locus YBR279W, strain paf1, stronger effect = lower value 1.01 | locus YCL011C, strain gbp2, stronger effect = lower value 1.02 | locus YCL016C, strain dcc1, stronger effect = lower value 1.01 | locus YCL029C, strain bik1, stronger effect = lower value 0.998 | locus YCL061C, strain MRC1, stronger effect = lower value 1.02 | locus YCL069W, strain vba3, stronger effect = lower value 1.01 | locus YCR088W, strain abp1, stronger effect = lower value 1.01 | locus YDL005C, strain med2, stronger effect = lower value 1.02 | locus YDL035C, strain GPR1, stronger effect = lower value 0.99 | locus YDL040C, strain nat1, stronger effect = lower value 1.01 | locus YDL074C, strain BRE1, stronger effect = lower value 1.01 | locus YDL101C, strain DUN1, stronger effect = lower value 0.99 | locus YDL185W, strain tfp1, stronger effect = lower value 0.986 | locus YDL192W, strain arf1, stronger effect = lower value 1 | locus YDR001C, strain nth1, stronger effect = lower value 1.01 | locus YDR069C, strain doa4, stronger effect = lower value 1.02 | locus YDR101C, strain arx1, stronger effect = lower value 1.04 | locus YDR137W, strain rgp1, stronger effect = lower value 1.02 | locus YDR159W, strain sac3, stronger effect = lower value 1.03 | locus YDR162C, strain NBP2, stronger effect = lower value 0.984 | locus YDR195W, strain ref2 0.994 | locus YDR297W, strain sur2, stronger effect = lower value 1.01 | locus YDR318W, strain mcm21, stronger effect = lower value 0.968 | locus YDR334W, strain swr1, stronger effect = lower value 1.01 | locus YDR335W, strain msn5, stronger effect = lower value 1 | locus YDR388W, stronger effect = lower value 0.993 | locus YDR392W, strain spt3, stronger effect = lower value 1.01 | locus YDR502C, strain sam2, stronger effect = lower value 0.991 | locus YEL003W, strain gim4, stronger effect = lower value 1.02 | locus YEL037C, strain rad23, stronger effect = lower value 1 | locus YEL061C, strain CIN8 (second series), stronger effect = lower value 1.02 | locus YEL061C, strain CIN8, stronger effect = lower value 1 | locus YER015W, strain faa2, stronger effect = lower value 1.01 | locus YER016W, strain bim1, stronger effect = lower value 1.02 | locus YER110C, stronger effect = lower value 0.993 | locus YER111C, strain swi4, stronger effect = lower value 1.02 | locus YER155C, strain BEM2 (second series), stronger effect = lower value 1.03 | locus YER155C, strain BEM2, stronger effect = lower value 0.998 | locus YER167W, strain BCK2, stronger effect = lower value 0.996 | locus YFR010W, strain ubp6, stronger effect = lower value 1.01 | locus YGL078C, strain dbp3, stronger effect = lower value 0.997 | locus YGL086W, strain mad1, stronger effect = lower value 1.06 | locus YGL167C, strain pmr1, stronger effect = lower value 1.02 | locus YGL173C, strain kem1, stronger effect = lower value 1.02 | locus YGL227W, strain vid30, stronger effect = lower value 1.01 | locus YGL240W, strain doc1, stronger effect = lower value 1.02 | locus YGL248W, strain PDE1, stronger effect = lower value 0.981 | locus YGL253W, strain hxk2, stronger effect = lower value 1.02 | locus YGR135W, strain pre9, stronger effect = lower value 0.98 | locus YGR252W, strain gcn5, stronger effect = lower value 0.953 | locus YHR013C, strain ard1, stronger effect = lower value 1.01 | locus YHR027C, strain rpn1, stronger effect = lower value 1 | locus YHR079C, strain IRE1 (second series), stronger effect = lower value 0.99 | locus YHR079C, strain IRE1, stronger effect = lower value 0.872 | locus YHR094C, strain hxt1, stronger effect = lower value 0.987 | locus YHR129C, strain ARP1, stronger effect = lower value 0.989 | locus YHR142W, strain chs7, stronger effect = lower value 1.02 | locus YHR200W, strain rpn10, stronger effect = lower value 0.987 | locus YIL066C, strain RNR3, stronger effect = lower value 0.986 | locus YIL073C, strain SPO22, stronger effect = lower value 0.994 | locus YIL125W, strain kgd1, stronger effect = lower value 0.994 | locus YIR030C, strain dcg1, stronger effect = lower value 0.991 | locus YJL092W, strain hpr5, stronger effect = lower value 1.01 | locus YJL095W, strain BCK1 (second series), stronger effect = lower value 1.01 | locus YJL095W, strain BCK1, stronger effect = lower value 0.989 and 0.886 | locus YJL115W, strain asf1, stronger effect = lower value 1.01 | locus YJL129C, strain trk1, stronger effect = lower value 1.03 | locus YJL134W, strain LCB3, stronger effect = lower value 0.996 | locus YJL154C, strain vps35, stronger effect = lower value 1.02 | locus YJL164C, strain tpk1, stronger effect = lower value 1.01 | locus YJL166W, strain qcr8, stronger effect = lower value 1.03 | locus YJL168C, strain set2, stronger effect = lower value 0.995 | locus YJL187C, strain SWE1 (second series), stronger effect = lower value 0.99 | locus YJL187C, strain SWE1, stronger effect = lower value 1.01 | locus YJR043C, strain POL32, stronger effect = lower value 0.996 | locus YJR066W, strain TOR1, stronger effect = lower value 0.853 | locus YKL009W, strain mrt4, stronger effect = lower value 0.987 | locus YKL068W, stronger effect = lower value 0.991 | locus YKL085W, strain MDH1 (second series), stronger effect = lower value 0.997 | locus YKL085W, strain MDH1, stronger effect = lower value 0.997 | locus YKL160W, strain elf1, stronger effect = lower value 1.01 | locus YKL190W, strain CNB1, stronger effect = lower value 0.993 | locus YKR001C, strain vps1, stronger effect = lower value 1.01 | locus YKR026C, strain gcn3, stronger effect = lower value 1.02 | locus YKR091W, strain srl3, stronger effect = lower value 1.01 | locus YLL001W, strain dnm1, stronger effect = lower value 1.02 | locus YLL026W, stronger effect = lower value 1.01 | locus YLL041C, strain sdh2, stronger effect = lower value 1.02 | locus YLR027C, strain aat2, stronger effect = lower value 1.02 | locus YLR039C, strain RIC1, stronger effect = lower value 1.04 | locus YLR058C, strain SHM2, stronger effect = lower value 0.985 | locus YLR102C, strain apc9, stronger effect = lower value 0.999 | locus YLR221C, strain rsa3, stronger effect = lower value 1.01 | locus YLR258W, strain gsy2, stronger effect = lower value 1.01 | locus YLR262C, strain YPT6 (second series), stronger effect = lower value 0.998 | locus YLR262C, strain YPT6, stronger effect = lower value 1.04 | locus YLR268W, strain sec22, stronger effect = lower value 1.04 | locus YLR320W, strain mms22, stronger effect = lower value 1.03 | locus YLR330W, strain CHS5, stronger effect = lower value 0.994 | locus YLR342W, strain FKS1 (second series), stronger effect = lower value 1.02 | locus YLR342W, strain FKS1, stronger effect = lower value 1.03 | locus YLR357W, strain rsc2, stronger effect = lower value 1.01 | locus YLR370C, strain arc18, stronger effect = lower value 1.02 | locus YLR371W, strain rom2, stronger effect = lower value 0.98 | locus YLR384C, strain iki3, stronger effect = lower value 1.01 | locus YLR418C, strain cdc73, stronger effect = lower value 0.966 | locus YML016C, strain PPZ1, stronger effect = lower value 0.997 | locus YML032C, strain rad52, stronger effect = lower value 0.966 | locus YML120C, strain ndi1, stronger effect = lower value 1.01 | locus YML124C, strain tub3, stronger effect = lower value 0.99 | locus YMR058W, strain fet3, stronger effect = lower value 1.02 | locus YMR078C, strain ctf18, stronger effect = lower value 0.993 | locus YMR125W, strain sto1, stronger effect = lower value 1.01 | locus YMR129W, stronger effect = lower value 1.01 | locus YMR205C, strain PFK2, stronger effect = lower value 1.05 | locus YMR223W, strain ubp8, stronger effect = lower value 0.986 | locus YMR231W, strain pep5, stronger effect = lower value 0.991 | locus YMR307W, strain GAS1, stronger effect = lower value 0.988 | locus YNL067W, strain RPL9B, stronger effect = lower value 0.995 | locus YNL071W, strain lat1, stronger effect = lower value 1.02 | locus YNL153C, strain GIM3, stronger effect = lower value 0.987 | locus YNL183C, strain NPR1, stronger effect = lower value 0.855 | locus YNL209W, strain ssb2, stronger effect = lower value 1.01 | locus YNL233W, strain BNI4, stronger effect = lower value 1 | locus YNL248C, strain rpa49, stronger effect = lower value 1.01 | locus YNL250W, strain rad50, stronger effect = lower value 0.987 | locus YNL271C, strain bni1, stronger effect = lower value 0.992 | locus YNL298W, strain CLA4, stronger effect = lower value 0.989 | locus YNL307C, strain MCK1, stronger effect = lower value 1.01 | locus YNL322C, strain KRE1 (second series), stronger effect = lower value 1.02 | locus YNR049C, strain mso1, stronger effect = lower value 1.01 | locus YNR052C, strain pop2, stronger effect = lower value 0.985 | locus YOL012C, strain htz1 0.909 | locus YOL147C, strain pex11, stronger effect = lower value 0.995 | locus YOR001W, strain rrp6, stronger effect = lower value 1.02 | locus YOR061W, strain CKA2, stronger effect = lower value 0.967 | locus YOR069W, strain VPS5, stronger effect = lower value 1 | locus YOR070C, strain gyp1, stronger effect = lower value 0.999 | locus YOR080W, strain dia2, stronger effect = lower value 1.02 | locus YOR083W, strain WHI5, stronger effect = lower value 1.01 | locus YOR106W, strain vam3, stronger effect = lower value 1.01 | locus YOR136W, strain idh2, stronger effect = lower value 1 | locus YOR144C, strain elg1, stronger effect = lower value 0.988 | locus YOR184W, strain ser1, stronger effect = lower value 0.988 | locus YOR231W, strain MKK1, stronger effect = lower value 0.873 | locus YOR265W, strain rbl2, stronger effect = lower value 0.987 | locus YOR270C, strain vph1, stronger effect = lower value 1.03 | locus YOR290C, strain snf2, stronger effect = lower value 1.02 | locus YOR316C, strain cot1, stronger effect = lower value 0.994 | locus YPL051W, strain arl3, stronger effect = lower value 1.01 | locus YPL078C, strain atp4, stronger effect = lower value 1.01 | locus YPL106C, strain sse1, stronger effect = lower value 1.02 | locus YPL240C, strain hsp82, stronger effect = lower value 1 | locus YPL256C, strain CLN2, stronger effect = lower value 0.911 | locus YPR119W, strain clb2, stronger effect = lower value 0.993 | locus YPR141C, strain kar3, stronger effect = lower value 0.988 | locus YPR163C, strain tif3, stronger effect = lower value 1 | locus YPR167C, strain met16, stronger effect = lower value 0.989 | strain wtn01, stronger effect = lower value 1.03

From PubChem BioAssay AID1159580 (chemical genetic matrix, 2015)
